# USP1-UAF1 inh: Inhibitors of USP1/UAF1: Primary Screen. Potency, µM (top dose mostly 57.1 µM), for the others: at the highest dose activity change, negative = inhibition, most hits filed as inhibitors. Ubiquitin carboxyl-terminal hydrolase 1 (Homo sapiens), O94782. recombinant USP1/UAF1, Ub-Rhodamine cleavage fluorescence. 390,000 tested, 0.23% active; note: % is set by controls: 0 for no effect and ±100 for the full control effect; nearly all actives have a fitted effect of over 60% in size
# Target sequence (O94782 whole entry, looked up): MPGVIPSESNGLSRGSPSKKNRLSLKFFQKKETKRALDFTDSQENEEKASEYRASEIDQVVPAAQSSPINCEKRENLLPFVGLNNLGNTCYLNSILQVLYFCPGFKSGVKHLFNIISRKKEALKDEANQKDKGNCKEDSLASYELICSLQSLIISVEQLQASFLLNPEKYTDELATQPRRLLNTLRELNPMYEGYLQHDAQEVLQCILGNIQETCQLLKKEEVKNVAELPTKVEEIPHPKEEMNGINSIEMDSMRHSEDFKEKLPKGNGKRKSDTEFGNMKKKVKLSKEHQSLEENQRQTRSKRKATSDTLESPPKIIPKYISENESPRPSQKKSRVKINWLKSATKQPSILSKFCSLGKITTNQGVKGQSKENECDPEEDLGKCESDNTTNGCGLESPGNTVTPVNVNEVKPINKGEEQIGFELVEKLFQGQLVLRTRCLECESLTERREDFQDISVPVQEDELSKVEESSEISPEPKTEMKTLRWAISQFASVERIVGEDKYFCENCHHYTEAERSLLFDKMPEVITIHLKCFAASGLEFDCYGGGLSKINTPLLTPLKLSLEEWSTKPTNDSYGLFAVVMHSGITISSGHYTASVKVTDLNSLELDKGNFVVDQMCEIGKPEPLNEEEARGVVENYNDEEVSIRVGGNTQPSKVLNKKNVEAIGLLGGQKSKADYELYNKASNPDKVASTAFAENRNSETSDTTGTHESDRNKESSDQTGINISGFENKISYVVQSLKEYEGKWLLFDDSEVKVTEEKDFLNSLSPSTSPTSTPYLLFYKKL
#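 In this screen, compounds sit with the deubiquitinase complex (1nM) for 15 min at room temperature before Ub-Rho is added at 150nM final. Fluorescence rise is then followed for 6 reads every 60 seconds.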
# PLK1 PBD block: qHTS for Inhibitors of PLK1-PDB (polo-like kinase 1 - polo-box domain): Primary Screen; Plk1 PBD binding of FITC phosphopeptide, fluorescence polarization; AID 720504, 2013; Potency, µM, inactives show max response, negative = inhibition, hits mostly inhibitors; 360,000 tested, 2.8% active; Serine/threonine-protein kinase PLK1 (Homo sapiens), P53350; note: series mostly up to about 57 µM; % is set by controls: 0 for no effect and ±100 for the full control effect; nearly all actives have a fitted effect of over 65% in size
# TSG101-PTAP inh: qHTS Assay for Iinhibitors of HIV-1 Budding by Blocking the Interaction of PTAP/TSG101. Tumor susceptibility gene 101 protein (Homo sapiens), Q99816. Fluorescence polarization, FITC-PTAP peptide / Tsg101 binding. Potency, µM (series often up to 115 µM), without a hit: at the highest dose activity change, negative = inhibition, most hits filed as inhibitors. 340,000 tested, under 10 active. AID 493005, 2010; active = well fitted inhibition curve with a large enough effect in the main read-out, with a control signal flat, not every such curve was filed as active; inconclusive = small, poorly fitted or top-dose-only effect, or effect the other way, or a change in a side signal; inactive = no such curve, though single readings can be large or run the other way; note: % of control where 0% means no effect
#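 FP read-out: FITC-PTAP peptide, 50 nM final, binding Tsg101 binding domain, 10 uM final; 20 min, r.t.; 10 mM HEPES pH 7.5, 0.15 M NaCl, 0.01% Tween 20, 3 mM EDTA, 0.1 mM TCEP.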
# GCN5L2 inh: qHTS Assay for Inhibitors of GCN5L2 | Histone acetyltransferase KAT2A (Homo sapiens), Q92830 | GCN5L2 HAT assay, ThioGlo1 CoA-SH fluorescence | Potency, µM (series often up to 58.9 µM), for the others: top-dose activity change, negative = inhibition, usual class: inhibitors | 390,000 tested, 0.21% active; note: % is set by controls: 0 for no effect and ±100 for the full control effect
#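 Enzyme at 20nM final was mixed with library compounds for 15 min at room temperature. Peptide H3(1-25) at 75uM, acetyl-CoA at 70uM and ThioGlo1 at 50uM were then added. Plates were read immediately and after 20 min (Ex340nm/Em540nm).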
# VDR inhibitor: Inhibitors of the vitamin D receptor (VDR): qHTS; Vitamin D3 receptor (Homo sapiens), P11473; VDR-SRC2-3 peptide fluorescence polarization, 2 h; Potency, µM, for the others: max response, negative = inhibition, hits mostly inhibitors; 400,000 tested, 0.93% active; note: % is set by controls: 0 for no effect and ±100 for the full control effect
#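 Fluorescence polarization assay measuring small-molecule disruption of VDR binding to the coregulator peptide SRC2-3. Compounds were pin-transferred (23 nl) into the reagent mix and incubated 2 h at room temperature before reading.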
# Active calls of the source: *; ? = inconclusive; nt = no result given. Hits are enriched below; roughly 3% of the tested compounds scored in any of these assays. Unless noted, calls come from the whole dose curve; as a rule, active = well fitted curve in the direction sought with a large enough effect; inconclusive = small, poorly fitted or top-dose-only effect, or another doubt; inactive = no such curve, though single readings can be large; an effect the other way counts as inactive or inconclusive. Potency is the fitted concentration of half-maximal effect.
SMILES,USP1-UAF1 inh,PLK1 PBD block,TSG101-PTAP inh,GCN5L2 inh,VDR inhibitor
CN(C)S(=O)(=O)c1cccc(NC(=O)c2cncc(Br)c2)c1,-9.7%,-4.2%,-2.2%,-4.8%,-15.0%
O=C1/C(=C/c2ccco2)SC(=S)N1C1CCS(=O)(=O)C1 (stereo unspecified),-18.0%,-13.7%,-1.3%,?,-5.1%
Cc1ccc(-c2cc(C(=O)Nc3ccc(S(=O)(=O)Nc4nccs4)cc3)c3ccccc3n2)c(C)c1,-26.0%,5.32µM*,0.6%,-22.2%,-23.0%
O=C1Oc2ccccc2C(=O)C1C(CC(O)c1ccc(-c2ccc(Br)cc2)cc1)c1ccccc1 (stereo unspecified),nt,nt,nt,22.4µM*,31.6µM*
O=C(CSc1nc2[nH]ncc2c(=O)[nH]1)NCc1ccccc1,-12.3%,-11.5%,-1.1%,-0.4%,-2.7%
Cc1sc2ncn(CC(=O)Nc3ccc(C(C)C)cc3)c(=O)c2c1S(=O)(=O)N1CCN(c2ncccn2)CC1,-25.7%,nt,nt,-8.8%,-6.3%
Cc1onc(-c2ccccc2)c1C(=O)Nc1sc2c(c1C#N)CCC2,-12.6%,?,-0.6%,-16.5%,-11.4%
O=C1NC(=S)SC1=Cc1cc(Br)ccc1O,-18.1%,26.7µM*,-5.3%,nt,?
O=[N+]([O-])c1ccc(CS(=O)c2ccccc2)cc1 (stereo unspecified),-7.4%,?,-0.7%,nt,?
COC(=O)c1sc(-c2ccc(Cl)cc2)cc1NC(=O)/C=C/C(=O)O,-27.4%,-11.8%,-7.9%,-5.6%,31.6µM*
COc1cccc2cc(-c3ccnc(=S)[nH]3)oc12,nt,nt,nt,-23.9%,nt
Cc1ccc(-c2csc(NC(=S)NC(=O)c3cccs3)n2)cc1,-14.8%,-1.0%,-4.5%,0.7%,-15.2%
Cc1cccc(C)c1NC(=S)NC(=O)c1ccc(Br)o1,-26.7%,5.97µM*,-5.9%,-7.5%,?
O=S(=O)(c1ccccc1)N1CCN(S(=O)(=O)c2ccccc2)CC1,nt,nt,nt,nt,2.8%
COc1ccc(-c2nnc(OCc3nc4ccccc4n3C)c3ccccc23)cc1,-8.0%,18.9µM*,1.0%,-0.7%,?
CCOc1nc(NCCO)nc(Nc2cc(Cl)ccc2OC)n1,-6.1%,26.7µM*,1.1%,0.0%,-14.0%
O=C(c1ccsc1)N1CCCC(Nc2cccc(F)c2)C1 (stereo unspecified),-16.7%,-9.2%,-2.3%,0.0%,13.7%
CCc1ccccc1Nc1ccc(C(=O)O)cc1N,-14.3%,-10.1%,-7.5%,-4.7%,-8.6%
O=C(Cn1cc(S(=O)(=O)c2ccc(F)cc2)c(=O)c2cc3c(cc21)OCO3)Nc1ccccc1,-10.3%,nt,nt,-1.7%,?
Cc1cc(C)n(CCc2nc(-c3ccco3)cs2)n1,1.4%,15.8µM*,-3.3%,-22.9%,?
O=C1NN(c2cccc(Br)c2)C(=O)/C1=C\c1ccc(N2CCOCC2)cc1,-13.2%,?,-2.7%,2.4%,-10.6%
Cc1nn(C)c2c1c(C(F)(F)F)cc(=O)n2C(C)C(=O)NCCC(C)C (stereo unspecified),-4.5%,nt,nt,3.6%,15.5%
Cc1cccc(NC(=O)c2cccc(N3CCCS3(=O)=O)c2)c1,-31.3%,nt,nt,1.6%,11.5%
Cc1cc(C)c2nc(-c3ccccn3)cc(C(=O)Nc3ccc(S(=O)(=O)Nc4onc(C)c4C)cc3)c2c1,-22.4%,6.7µM*,-5.7%,?,-7.2%
O=C(NCC(=O)N1CCCC1)c1ccc(Br)cc1,-15.9%,-3.5%,-8.1%,-2.9%,-0.6%
SMILES,USP1-UAF1 inh,PLK1 PBD block,TSG101-PTAP inh,GCN5L2 inh,VDR inhibitor
O=C(O)c1ccc(CSc2nnc(-c3ccncc3)n2-c2ccc(Br)cc2)cc1,?,-10.2%,-5.6%,-7.8%,2.8%
COC(=O)/C=C/C(C)=C/C=C/C(C)=C/C=C/C=C(C)/C=C/C=C(C)/C=C/C(=O)O,nt,nt,nt,-4.9%,89.1µM*
CC(=O)Nc1ccc(NC(=O)CSc2nc3nc(-c4cccs4)cc(C(F)(F)F)c3c(=O)[nH]2)cc1,-13.0%,?,-9.1%,6.3%,-12.8%
CC(C)c1ccc(Nc2nnc(SCC(=O)Nc3ncc(S(=O)(=O)c4ccc([N+](=O)[O-])cc4)s3)s2)cc1,-19.6%,42.3µM*,59.8%,-5.0%,-17.4%
COc1cc(/C=C/C(=O)Nc2cc(C(F)(F)F)ccc2Cl)cc(OC)c1OC,-20.8%,26.7µM*,-3.9%,-15.1%,-4.2%
CCC1CN(C(=O)N2CCC(C(=O)NCCOC)CC2)c2ccccc2O1 (stereo unspecified),-10.1%,nt,nt,0.3%,-1.5%
CN1/C(=C\C=C2/C(=O)Oc3ccccc3C2=O)C(C)(C)c2ccccc21,?,-106.3%,?,-16.1%,-10.2%
COc1nccnc1NS(=O)(=O)c1ccc(NC(=S)NC(=O)/C=C/c2ccccc2)cc1,7.8%,29.9µM*,-1.1%,-1.9%,?
CCN(CC)c1ccc(NC(=O)c2ccccc2F)cc1S(=O)(=O)Nc1ccccc1OC,-7.5%,10.6µM*,-3.3%,-6.7%,?
Cc1c(NC(=O)COC(=O)CCC(=O)c2ccc(Cl)cc2)c(=O)n(-c2ccccc2)n1C,-20.7%,16.8µM*,-5.9%,-5.2%,?
COc1ccc(-c2cn3nc(N4CCCC(C(=O)Nc5cc(C)ccc5C)C4)sc3n2)cc1 (stereo unspecified),?,nt,nt,-7.8%,14.1%
CC(=O)N(c1cccc(C)c1)C1SC(=O)N(c2ccccc2)C1=O (stereo unspecified),-9.6%,23.8µM*,-2.2%,2.9%,11.1%
COc1ccccc1Nc1nc(N)nc(CSc2ncccn2)n1,-18.8%,26.7µM*,-4.3%,-0.1%,-14.2%
CC(=O)Oc1ccc(/C=C2/C(=O)N(c3ccccc3)N=C2C)cc1,-22.0%,2.12µM*,-0.3%,1.3%,?
CC(=O)Oc1cc2c3c(c1)/C(=C1/SC(=S)NC1=O)C(=O)N3C(C)(C)C=C2C,-30.1%,26.7µM*,-6.1%,-7.9%,?
CC(=O)N1CCN(C(=S)c2ccc(N(C)C)cc2)CC1,-20.1%,21.2µM*,-1.0%,-3.4%,-13.1%
Cc1cc(C(=O)COC(=O)c2ccccc2Br)c(C)n1CC1CCCO1 (stereo unspecified),-28.8%,-14.8%,-5.6%,-18.4%,22.8%
CCn1c(C(=O)NCCc2ccc(S(N)(=O)=O)cc2)cc2sc(Cl)cc21,10.9%,nt,nt,-0.8%,-8.6%
Cc1ccccc1Cn1c(=O)n(CCCCC(=O)NCc2ccc3c(c2)OCO3)c(=O)c2ccccc21,-29.7%,nt,nt,-0.5%,7.6%
COc1ccc(-c2nnc(SCc3ccccn3)n2C)cc1,-21.9%,29.9µM*,-1.8%,1.1%,4.1%
CC1CC(C)CN(C(=O)Cn2ncc3c([nH]c4ccccc43)c2=O)C1 (stereo unspecified),-13.7%,23.8µM*,1.8%,-2.4%,-23.8%
O=C(CSc1nnc(-c2cccnc2)n1-c1ccc(F)cc1)NCc1ccc2c(c1)OCO2,7.1%,11.9µM*,-2.2%,-4.7%,-5.1%
CC(=O)N1CCN(c2ccc(NC(=O)c3ccc(OCc4ccccc4)cc3)cc2)CC1,-20.1%,15µM*,-2.1%,-4.4%,28.2µM*

# Screening results from PubChem BioAssay.
